The values below come from PubChem BioAssay AID1963320 (National Center for Advancing Translational Sciences (NCATS), 2024).

Out of some 1,300 compounds screened, about 560 (43%) were called active. Not shown: some 39% with an inconclusive outcome. Calls come from the whole dose curve; as a rule, active = well fitted inhibition curve with a large enough effect; inconclusive = small, poorly fitted or top-dose-only effect; inactive = flat fitted curve, though single readings scatter. So high a share suggests a set chosen from earlier hits. These entries were drawn from the full list.
Note: nearly all actives have a fitted effect of over 70% in size.
Potency is the fitted concentration of half-maximal effect.

The target in the test is Luciferin 4-monooxygenase (Photinus pyralis) (UniProt P08659). Put plainly: Firefly luciferase (FLuc-C-HiBiT) enzymatic inhibition screen - Functional assay. Particulars: purified FLuc-C-HiBiT enzyme, luciferin luminescence; series mostly up to 32.7 µM. From the text: PI: James Inglese Ph.D. National Center for Advancing Translational Sciences (NCATS), National Institute of Health (NIH), Maryland Discovery and optimization of novel protein-binding ligands underlies many of the methods and applications of biology, drug discovery, clinical diagnostics, and environmental toxicology. Assays for detecting the interaction of, for example, a molecule with a macromolecular target also referred to here as the target of interest (TOI) is dependent on a compatible output technology. Depending on the nature and knowledge surrounding the TOI, whether a receptor, enzyme, regulatory subunit or scaffold, or a sequence-defined nucleic acid folded into a complex tertiary structure, assay strategies can vary widely. Here we exploit ligand-biased changes in the structural dynamics of the target protein to control reporter alpha complementation allowing a non-competitive, non-functional, non-separation measure of ligand-target interaction. […] Secondly, we show the specificity and sensitivity of the SDR for the Abelson tyrosine kinase (ABL1) compared to the serine/threonine protein kinase A, using an enriched chemical library of 128 compounds selected, in part, for activity annotated with ABL1 kinase activity using the Pharos database (3). References: (1) A. S. Dixon et al., NanoLuc Complementation Reporter Optimized for Accurate Measurement of Protein Interactions in Cells. ACS Chem Biol 11, 400-408 (2016). […] Chemistry & Biology, 19, 1060 - 1072 (2012). (3) K. J. Kelleher et al., Pharos 2023: an integrated resource for the understudied human proteome. Nucleic Acids Res 51, D1405-D1416 (2023).
Chain of Luciferin 4-monooxygenase (Photinus pyralis) (P08659 whole entry, looked up): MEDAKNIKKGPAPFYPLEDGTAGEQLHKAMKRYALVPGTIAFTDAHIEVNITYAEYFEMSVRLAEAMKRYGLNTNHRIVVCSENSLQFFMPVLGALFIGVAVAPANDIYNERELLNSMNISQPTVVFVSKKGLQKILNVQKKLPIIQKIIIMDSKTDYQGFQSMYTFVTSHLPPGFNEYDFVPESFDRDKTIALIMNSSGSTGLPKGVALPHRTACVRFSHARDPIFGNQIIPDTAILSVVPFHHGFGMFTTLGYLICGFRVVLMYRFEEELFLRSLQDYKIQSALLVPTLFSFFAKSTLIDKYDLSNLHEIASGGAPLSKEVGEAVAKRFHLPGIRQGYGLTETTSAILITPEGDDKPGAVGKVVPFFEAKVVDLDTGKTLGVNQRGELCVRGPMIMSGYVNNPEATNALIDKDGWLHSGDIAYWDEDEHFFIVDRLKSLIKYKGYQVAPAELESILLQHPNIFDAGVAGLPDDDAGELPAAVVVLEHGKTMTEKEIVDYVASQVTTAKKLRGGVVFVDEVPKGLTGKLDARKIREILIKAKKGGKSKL
1. Reagent. Dispense 4 uL FLuc-C-HiBiT enzyme-buffer solution per well at a final enzyme concentration of 10 nM with or without 10 uM ATP into columns 2-48 of white, solid bottom medium bind 1536-well plates (Greiner Bio-One) by BioRaptr 2. Dispense respective buffer without enzyme at 4 uL/well in column 1 of assay plates. 2. Compounds. Library compounds and PTC124 control added at 23 nL per well, transfer by Pin Tool. 3. Incubation. Incubate enzyme and compounds at room temperature for >30 min, protect from light. 4a. Reagent. (Functional assay) Add 3 uL of D-luciferin substrate at final (KM) concentration of 10 uM/well of assay plates for FLuc enzymatic assay, in the presence of ATP. 5. Incubation. Incubate enzyme and substrate or detection reagent at room temperature for 5-10 min, protect from light. 6a. Detector. Functional assay measured using CCD-based camera (ViewLux) with settings as follows: Exposure, 10 sec; Gain, High; Speed, Slow; Binning, 2X. REFERENCES: Inglese J, Shamu CE and Guy RK, Reporting data from high throughput screening of small molecule libraries, Nature Chemical Biology, 2007, 3(8): 438-441. doi.org/10.1038/nchembio0807-438.
For orientation: HiBiT is a short tag that completes a luciferase, so light tracks the accessible tagged protein.
As for `CN(CCc1cn[nH]c1)c1ccc(-c2nc(-c3ccccc3F)no2)cn1`, the Potency is 3130 nM (active). The entry for `COc1ccc(-c2nc3ccccc3s2)cc1NC(=O)COc1ccccc1C` is “inactive”; for `CC(C)C(=O)Nc1cc(-c2nc3ccccc3s2)ccc1Cl` it is “inactive”; for `COc1cccc(-c2nc3ccc(-c4ccc5c(c4)OCO5)cc3o2)c1OC` it is 2480 nM (active).

As to `CCNC(=O)C1C(c2cccc(NC(=O)c3ccc(OC)cc3)c2)OC(=O)N1Cc1ccc(C)cc1` (configuration not stated), the Potency was 3940 nM (active). Then `CCOC(=O)C1CCN(C(=O)c2cccc3c2CCN3C(=O)Nc2ccccc2)CC1`, with 1760 nM (active). In the case of `COc1ccc(-c2ncc3c(n2)OCCN(CC2CC2)C3=O)cc1`, the Potency is 8050 nM (active).

Regarding `O=C(Nc1ccccc1)c1nc2c(o1)CCN(Cc1cccc(Cl)c1)CC2`, the Potency was 10100 nM (active). In the case of `Cc1ccc(C(=O)Nc2ccc(-c3nc4ccccc4s3)c(O)c2)cc1`, the Potency result is “inactive”. As to `Fc1ccc(Nc2nc(-c3ccccc3F)no2)cc1`, the Potency was 9890 nM (active). The figure for `O=C(NCc1ccc(F)c(Cl)c1)C1CCN(C(=O)c2ncn3c2COC(c2ccccc2)C3)CC1` (configuration not stated) is 3510 nM (active); for `COc1ccc(C)cc1NC(=O)Nc1cccc(-c2ccc(N3CCCCC3)nn2)c1` it is 1110 nM (active). Then `CC(=O)Nc1ccc(NC(=O)CCCc2nc(-c3ccc(C(C)(C)C)cc3)no2)cc1`, with 4950 nM (active); and `CCC(CC)c1nn2cc(-c3ccccc3)nc2s1`, with 881 nM (active). Then `Cc1cc(C)n(CCC(=O)N2CCC(Cc3noc(C4CC4)n3)C2)n1` (configuration not stated), with “inactive”.

Take `Cc1nn(-c2ccc(C(C)C)cc2)c(C)c1[C@@H]1C=C[C@@H](NC(=O)CC2(CC(=O)O)CCCC2)C1`: the Potency result is “inactive”. The figure for `OCC1CCCN(c2ncnc3c2cnn3-c2ccccc2)C1` (configuration not stated) is 394 nM (active). Then `Cc1ccc(Cl)cc1-n1ncc2c(N3CCC(C(N)=O)CC3)ncnc21`, with “inactive”; and `Cc1c(NC(=O)C(C)(C)C)cccc1-c1nc2ccccc2s1`, with 5560 nM (active); and `COc1ccccc1OC1(C(=O)O)CCN(c2ncnc3nc[nH]c23)CC1`, with “inactive”. For the compound `Cc1cccc(-c2cccc(NC(=O)C3CCCN(C(=O)CC(F)(F)F)C3)c2)c1` (configuration not stated), the Potency result was “inactive”. Then `O=C([C@@H]1C[C@@H](O)[C@H](O)[C@@H]2NC(=S)N(c3ccc(OC(F)(F)F)cc3)[C@@H]21)N1CCCCC1`, with “inactive”; and `CC(=O)NC1(C)CN(Cc2ccc(-c3ccc4c(ccn4C)c3)s2)C1`, with 2860 nM (active); and `OCCN1CCN(c2nc(N3CCCCC3)c3cnn(-c4ccc(Cl)cc4)c3n2)CC1`, with “inactive”. Then `O=C(NCc1ccccc1)C1CCN(C(=O)c2ncn3c2COC(c2ccccc2)C3)CC1` (configuration not stated), with 2210 nM (active); and `Oc1ccc(-c2nc(C3CC3)nc3c2CCN(Cc2cccc(F)c2)CC3)cc1`, with “inactive”. The figure for `Cc1ccc(CSc2nc3cccnc3n2Cc2ccc(C(=O)NC3CC3)cc2)cc1` is 394 nM (active). In the case of `CN1CCN(C[C@@H]2CN(C(=O)CCCc3ccccc3)C[C@@H]2CO)CC1`, the Potency result was “inactive”. Then `O=C(Nc1nc2c(s1)CCCC2)c1ccccc1F`, with 556 nM (active). With `COc1ccc(CC(=O)Nc2ccc(-c3nc4ccccc4s3)c(C)c2)cc1`, the Potency entry was “inactive”. Then `Cc1ccc(-c2nc(C(=O)N3CCN(c4ccccn4)CC3)no2)cc1`, with 7850 nM (active). Then `Cc1cccc(C(=O)Nc2ccc(-c3nc4ccccc4s3)c(C)c2)c1`, with 9890 nM (active); and `CCN(c1ncnc2c1cnn2-c1ccc(C)cc1)C1CCCCC1`, with 881 nM (active); and `O=C(/C=C/c1ccccc1)Nc1cc(-c2nc3cc(Cl)ccc3o2)ccc1Cl`, with “inactive”. In the case of `O=C(NCC1CC1)C1CCN(C(=O)c2ncn3c2COC(c2ccccc2)C3)CC1` (configuration not stated), the Potency is 7000 nM (active). Take `COc1ccc(C(=O)Nc2onc3c2CCCC3)cc1`: the Potency is 1970 nM (active). The entry for `O=C(CSc1ccc(F)cc1)Nc1ccccc1-c1nc2ccccc2s1` is “inactive”.
